Most compounds without a hit are left out; they make up all but 3.1% or so of the library.
DRD3 agonist: D3 dopamine receptor (human) agonism. D3R DiscoveRx beta-arrestin cells, luminescence, 90 min. 410,000 tested, 0.58% active. max activation, %. AID 652048. P35462; in the data active = max activation above about 30%
Target sequence (P35462 whole entry, looked up): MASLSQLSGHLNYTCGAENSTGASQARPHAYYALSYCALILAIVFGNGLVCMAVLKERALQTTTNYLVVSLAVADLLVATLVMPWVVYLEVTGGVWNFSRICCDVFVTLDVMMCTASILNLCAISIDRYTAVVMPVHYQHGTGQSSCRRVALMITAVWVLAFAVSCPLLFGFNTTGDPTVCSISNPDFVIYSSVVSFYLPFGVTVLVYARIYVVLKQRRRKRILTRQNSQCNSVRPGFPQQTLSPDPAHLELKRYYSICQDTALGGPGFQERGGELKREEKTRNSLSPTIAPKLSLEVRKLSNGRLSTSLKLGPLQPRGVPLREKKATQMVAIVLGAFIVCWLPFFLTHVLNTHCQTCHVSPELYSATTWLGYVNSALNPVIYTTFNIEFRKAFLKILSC
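Cells at 1500/well, incubated overnight, then treated with pinned compounds (dopamine as control) for 90 min at 37 degrees C. DiscoveRx reagent added for 30 - 60 minutes at room temperature; luminescence read.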
D3 antag: antagonists of human D3 dopamine receptor | P35462 | D3R cells, DiscoveRx beta-arrestin luminescence, antagonist mode; hits give low values | max response, negative = inhibition, % | 360,000 tested, 2.5% active | AID 652054; in the data active = max response below about -50%; inconclusive = no clear call, values can overlap the other calls
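Cells plated overnight at 1500 cells/well, then exposed to library compounds with dopamine controls for 90 minutes at 37 degrees C. DiscoveRx reagent added for 30–60 minutes at room temperature; luminescence read, quantitative HTS format.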
RGS4 inh: blocks human RGS4-accelerated GTP hydrolysis | P49798 | Transcreener GDP fluorescence polarization, RGS4-accelerated GTP hydrolysis | Potency, µM (titrated, usually from 114 µM), hits mostly inhibitors | 390,000 tested, 0.039% active; active = well fitted inhibition curve with a large enough effect; inconclusive = small, poorly fitted or top-dose-only effect; inactive = no such curve, though single readings can be large or run the other way; note: nearly all actives have a fitted effect of over 75% in size
Target sequence (P49798 whole entry, looked up): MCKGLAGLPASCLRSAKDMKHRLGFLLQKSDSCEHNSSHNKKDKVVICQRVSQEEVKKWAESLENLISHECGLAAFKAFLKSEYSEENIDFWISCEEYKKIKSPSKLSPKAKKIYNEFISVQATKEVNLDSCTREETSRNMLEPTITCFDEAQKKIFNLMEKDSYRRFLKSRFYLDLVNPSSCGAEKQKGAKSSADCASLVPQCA
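MLSMR compounds (23 nl, pin-transferred) preincubated 10 min at room temperature with a 500nM (2x) first reagent, then RGS4 at 900nM (2x) plus Transcreener GDP mix added; fluorescence polarization (620/688 nm) read before and after 90 min at 30 °C.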
uPA generation: inhibitors of cell surface uPA generation; 330,000 tested, 0.31% active; Potency, µM (series often up to 38.3 µM), actives largely listed as inhibitors; AID 540303; cell surface uPA generation assay, qHTS; active = well fitted inhibition curve with a large enough effect; inconclusive = small, poorly fitted or top-dose-only effect; inactive = no such curve, though single readings can be large or run the other way; tested in mouse RAW 264.7 cells; note: nearly all actives have a fitted effect of over 55% in size
Of the large screens only hits and unclear results are named; the others gave an inactive call; ! = not active in a repeat.

O=C(Nc1cccc(F)c1)[C@H](CSCc1ccccc1)N1Cc2ccccc2C1=O	none (no result: D3 antag, uPA generation)
Cc1ccc(NC(=O)Cc2csc(-c3ccccc3)n2)cc1F	none
C[n+]1c2cc(N)ccc2cc2ccc(N)cc21 (tested in a mixture with another compound)	none (no result: D3 antag, RGS4 inh, uPA generation)
CCN1CCc2nc(N)oc2CC1	DRD3 agonist 41!
CC(OCC(O)CN(C)CCOc1ccccc1)c1ccc(Cl)cc1 (configuration not stated)	D3 antag -69
NNc1nc(Nc2ccccc2)nc(Nc2ccccc2)n1	D3 antag -52
Cc1ccccc1NC(=O)NCCCN1CCN(c2ccccc2)CC1	DRD3 agonist 50, D3 antag inconclusive
COc1cccc(NC(=O)Nc2nccc(C)n2)c1	uPA generation 2.51µM
COc1ccc(NC(=O)CC2C(=O)N(c3ccc(F)cc3)C(=O)N2Cc2cccnc2)cc1 (configuration not stated)	none (no result: D3 antag, uPA generation)
O=c1nc(/C=C/c2cc([N+](=O)[O-])ccc2Cl)cc(C(F)(F)F)[nH]1	D3 antag -69.1, RGS4 inh inconclusive
CC1(C(=O)NS(=O)(=O)c2ccccc2OC(F)(F)F)CCN1C(=O)c1ccco1 (configuration not stated)	D3 antag -60 (no result: RGS4 inh, uPA generation)
CCOC(=O)CSc1ncnc2c1sc1nc(N3CCOCC3)c3c(c12)CCCC3	DRD3 agonist 61
Cc1ccn2cc(-c3cccc(NC(=O)CCC(=O)O)c3)nc2c1	uPA generation 3.55µM
Cc1ccc(C(C)C)c(OCCSc2nc3ccccc3n2CC(O)CO)c1 (configuration not stated)	none (no result: D3 antag, uPA generation)
COc1ccc(N2CCCC2)c(NC(=O)COc2ccccc2Cl)c1	none
CCS(=O)(=O)N1CCc2cc(C(=O)Nc3cc(Cl)ccc3C)ccc21	none (no result: D3 antag, uPA generation)
COCCn1c(=O)c2c(nc3n2CCCN3CCc2ccccc2)n(C)c1=O	DRD3 agonist 102
COc1ccc(NC(=O)C(C(C)C)N2Cc3ccccc3C2=O)cc1 (configuration not stated)	none (no result: D3 antag, uPA generation)
CCc1nc2ccc(C(=O)NC3CCN(Cc4ccccc4)CC3)cn2c1N(C)Cc1cc2ccccc2s1	D3 antag -68 (no result: RGS4 inh, uPA generation)
COc1ccccc1/C=C\C=N\n1c(-c2ccc(Cl)cc2)n[nH]c1=S	D3 antag -51, RGS4 inh inconclusive
Cc1ccc(SC2=C(Sc3ccc(C)cc3)C(=O)c3ccccc3C2=O)cc1	D3 antag -113.8
Cc1cccc(OC(C)C(=O)N2CCC(c3nc4ccccc4o3)CC2)c1C (configuration not stated)	none (no result: D3 antag, uPA generation)
N#CCSc1ncnc2ccccc12	D3 antag -55, uPA generation inconclusive
Cc1nnc(NC(=O)c2nc(S(=O)(=O)Cc3ccccc3)ncc2Cl)s1	RGS4 inh inconclusive
Nc1ccc(C#Cc2ccc3oc4ccccc4c(=O)c3c2)cc1	DRD3 agonist 59, uPA generation inconclusive
CCOc1ccc(NC(=O)CCCn2c(C)c3cnn(-c4ccccc4)c(=O)c3c2C)cc1	none (no result: D3 antag, uPA generation)
O=C(c1cn(-c2ccccc2)nc1-c1cccs1)N1CCOCC1	none
Fc1ccc(N2CCN(Cc3ccccn3)CC2)cc1	none
COc1ccc(/C=C\C(=O)NC2CC(=O)N(c3ccc(F)cc3)C2)cc1OC (configuration not stated)	none (no result: D3 antag, uPA generation)
Cc1ccc(C)c(Cn2c(=O)n(Cc3ccco3)c(=O)c3oc4ccccc4c32)c1	none (no result: D3 antag, uPA generation)
O=C(NCCC(=O)N1CCCCCCC1)c1ccc(Br)cc1	none
O=[N+]([O-])c1cc2c(cc1/C=N/n1c(-c3ccccc3)n[nH]c1=S)OCO2	D3 antag inconclusive
CCOc1ccc(CCNC(=O)c2ccc3c(c2)N(Cc2ccccc2F)C(=O)c2ccccc2S3=O)cc1OCC (configuration not stated)	none (no result: D3 antag, uPA generation)
CN(C)CC/C=C1\c2ccc(F)cc2Sc2cc(F)c(Cl)cc21	D3 antag -100.6
O=c1[nH]ncc(N2CCN(Cc3ccccc3)CC2)c1Cl	D3 antag -71.2
COc1ccccc1CNCC(O)(c1ccc(Cl)cc1)c1ccc(Cl)cc1	D3 antag -83 (no result: uPA generation)
COc1ccc(OC)c(NC(=O)CN2CCc3ccccc3C2)c1	none
CC(=O)N[C@@H]([C@@H](O)[C@H](O)[C@H](O)CO)[C@@H](O)CC(=O)C(=O)O	none (no result: D3 antag, RGS4 inh, uPA generation)
CCC(c1nnnn1CCOC)N1CCN(Cc2ccccc2)CC1 (configuration not stated)	none
Oc1c(CN2CCOCC2)cc(-c2ccccc2)cc1CN1CCOCC1	D3 antag -83
Cc1cc(C)nc(SCCCNCc2ccccc2)n1	D3 antag -67
CCN(Cc1ccccc1)C(=O)CCS(=O)(=O)c1cc(Br)cc2c1N(C(=O)C1CC1)CC2	none (no result: D3 antag, uPA generation)
Cc1ccc(C)c(OCCCCN2CCCCC2)c1	D3 antag -67.5
CCOC(=O)c1ccc(NC(=S)Nc2ccc(C)cc2)cc1	none
CCC(=O)N1CCc2cc(Br)cc(S(=O)(=O)NCCc3ccc(C)cc3)c21	none (no result: D3 antag, uPA generation)
CCOc1ccc(S(=O)(=O)Nc2cccc(C(=O)NCC(c3ccco3)N(C)C)c2)cc1 (configuration not stated)	D3 antag -55.6
O=C(c1ccco1)N1CCN(C2CCCC2)CC1	D3 antag -74
Cc1ccccc1NC(=S)C1=C(O)c2sccc2N(C)S1(=O)=O	D3 antag -88
CSc1cc(C)c(OCC(=O)Nc2ccc(NC(C)=O)cc2)c(C)c1	D3 antag -52
CC(=O)/C(=N\Nc1cccc(Cl)c1)Sc1cccc2cccnc12	none
CCC(C)Sc1cccc(-c2nc3ccc(C)cn3c2NC2CCCCC2)c1 (configuration not stated)	DRD3 agonist 53.3!
O=c1c2ccccc2[nH]c(=S)n1CCCN1CCN(c2ccccc2)CC1	D3 antag -71
O=C(Nc1nc2cc3c(cc2s1)OCO3)C1=COCCO1	uPA generation 2µM
COc1cc(OC)nc(Nc2nc(C(N)CCc3ccccc3)cs2)n1 (configuration not stated)	DRD3 agonist 34 (no result: RGS4 inh, uPA generation)
CCn1cc(S(=O)(=O)c2cc(C)cc(C)c2)c(=O)c2cc(F)c(N3CCCC3)cc21	none (no result: D3 antag, uPA generation)
CCOC(=O)c1ccc(NC(=O)CSc2c3c(nc4cc(Cl)ccc24)CCCC3)cc1	none (no result: D3 antag, uPA generation)
COc1ccc(CNC(=O)c2ccc3c(c2)N(Cc2c(F)cccc2Cl)C(=O)CS3)cc1	none (no result: D3 antag, uPA generation)
c1ccc(-c2nc(N3CCCCC3)nc3ccccc23)cc1	none
Cc1cc(C)n(CCC(=O)N/N=C/c2ccc(Br)c([N+](=O)[O-])c2)n1	none
CCCN1CCc2nc(N3CCN(CC)CC3)ncc2C1	none (no result: D3 antag, uPA generation)
